This is a sample that favours compounds with a hit; in the whole collection about 1.3% have one here.
Phagocytosis inh – inhibitors of macrophage phagocytosis, primary screen, imaging, J774A.1 cells, IgG beads. J774A.1 macrophage IgG-bead phagocytosis. inhibition, % at 5 µM. 110,000 tested, 0.07% active;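 active means inhibition above the mean of the plate negative controls plus 5 SD, cut at about 13% in these data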;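 further: phagocytic index as fraction of beads internalized from green versus red external bead signal; plate controls were DMSO negative control for no effect and cytochalasin-D positive control for full effect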
S1P2 antag – human S1P2 receptor antagonists, primary screen, cell-based; inhibition, % at 5 µM; cell-based S1P2 antagonist assay, inhibition at 5 uM; Sphingosine 1-phosphate receptor 2 (Homo sapiens), O95136; AID 736, 2007; 97,000 tested, 0.21% active; in the data active means inhibition above about 45%;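 further: CRE beta-lactamase reporter cells expressing human S1P2 stimulated with S1P; 0% = agonist at EC80 alone and 100% = agonist plus reference antagonist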
S1P2 agonist – S1P2 receptor agonists, primary screen, cell-based | S1P2-expressing cell line, agonist reporter read-out | Sphingosine 1-phosphate receptor 2 (Homo sapiens), O95136 | activation, % at 4.5 µM | 97,000 tested, 0.46% active; in the data active means activation above about 16%;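 further: 0% = vehicle low control and 100% = maximal reference agonist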
GALR2 blocker – GALR2 antagonists in receptor-expressing cells, primary screen; Galanin receptor type 2 (Homo sapiens), O43603; antagonist mode; inhibition, % at 4 µM; 140,000 tested, 0.39% active; AID 828, 2007;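 further: cells stimulated with galanin 1-16 at roughly its EC80; 0% = agonist challenge control and 100% = basal control without agonist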
Target sequence (O43603 whole entry, looked up): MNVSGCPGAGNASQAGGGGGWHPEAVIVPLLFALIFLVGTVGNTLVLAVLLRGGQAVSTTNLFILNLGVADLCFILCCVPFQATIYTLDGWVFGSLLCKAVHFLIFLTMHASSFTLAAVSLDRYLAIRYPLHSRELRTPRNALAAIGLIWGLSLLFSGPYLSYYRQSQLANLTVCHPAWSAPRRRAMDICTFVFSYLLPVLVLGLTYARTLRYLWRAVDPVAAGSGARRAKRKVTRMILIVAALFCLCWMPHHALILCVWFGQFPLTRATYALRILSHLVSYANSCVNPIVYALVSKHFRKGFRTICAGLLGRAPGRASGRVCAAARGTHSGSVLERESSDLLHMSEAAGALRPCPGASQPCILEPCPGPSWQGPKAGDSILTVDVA
GALR2 ag – GALR2 receptor agonists, primary screen, cell-based; GALR2-expressing cells, agonist activation read-out; AID 803, 2007; activation, % (no concentration beside the values); 140,000 tested, 0.48% active; in the data active means activation above about 5%, passing the limit was not always enough;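 further: 0% = vehicle buffer wells and 100% = reference agonist at full effect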
GALR2 ant conf – GALR2 antagonists, retest of hits, confirmation, cell-based; GALR2-expressing cells, antagonist mode, inhibition; 480 tested, 60% active; inhibition, % at 4 µM; shares compounds with GALR2 blocker;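 further: cells stimulated with galanin at about its EC80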
BLA inh counter – inhibitors of NFAT-driven beta-lactamase reporter, confirmation, counter-screen for GALR2 antagonist project, CHO NFAT-bla cells, FRET readout. shares compounds with GALR2 blocker. thapsigargin-stimulated. inhibition, % at 4.2 µM. 480 tested, 36% active. AID 867, 2007;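 active means inhibition above the mean inhibition across tested compounds plus 3 SD, cut at about 27% in these data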;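 further: 0% = 500 nM thapsigargin stimulated wells and 100% = unstimulated BSA only wells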
Starred values were filed as active, the others as inactive; x = not tested or not shown. Unless noted, no stated cut-off is given here; in the data, active means inhibition above about 27%; inactive means the rest.

SMILES	Phagocytosis inh	S1P2 antag	S1P2 agonist	GALR2 blocker	GALR2 ag	GALR2 ant conf	BLA inh counter
Cc1ccc(C(=O)n2c(-c3ccccc3)cnc2SCC(=O)Nc2ccc(C)cc2C)cc1	-5	x	x	15	-1	x	x
CCOC(=O)N1CCN(C(=O)c2ccc(NC(=O)c3ccc(C)cc3)cc2)CC1	-1	-2	-7	28*	1	30*	19
Cc1ccc(-c2csc(NC(=O)C3=NN(c4ccccc4)C(=O)CC3)n2)cc1	x	x	x	28*	-1	20	5
O=C1C(Nc2ccccc2)=C/C(=N/S(=O)(=O)c2cccs2)c2ccccc21	-5	x	x	88*	5.5*	67*	71*
COc1ccc(C)cc1S(=O)(=O)N1CCC(C(=O)N2CCN(C)CC2)CC1	1	x	x	5	-1	x	x
CCc1cccc(CC)c1NC(=O)CN1CC(C)SC1=NC1CCCCC1 (stereo not given)	x	0	0	-2	0	x	x
Cc1ccc(S(=O)(=O)NC(C(=O)Oc2ccc3c(C(F)(F)F)cc(=O)oc3c2)c2ccccc2)cc1 (stereo not given)	4	x	x	35*	0	25	31*
Nn1cnnc1N/N=C/c1cc(Br)cc(Br)c1O	-2	-10	-1	31*	-4	8	0
CC(Oc1ncnc2ccccc12)C(=O)Nc1cccc(S(=O)(=O)N2CCOCC2)c1 (stereo not given)	1	x	x	-1	-1	x	x
CCOC(=O)C1=C(O)c2ccccc2C(=O)/C1=C\c1ccc(C)cc1	-5	x	x	30*	-1	15	14
CN1C(=O)C(CC(=O)NC2CCCCC2)SC1=Nc1ccccc1 (stereo not given)	-2	x	x	-9	0	x	x
CC1(C)NC(=O)N(CC(=O)OCC(=O)Nc2cc(S(=O)(=O)N3CCCCC3)ccc2Cl)C1=O	-2	x	x	3	-1	x	x
Cc1nc2cc3nc(C)sc3cc2s1	2	x	x	2	0	x	x
Clc1ncnc2c1oc1ccccc12	-1	7	-3	19	-2	x	x
CCCCOC(=O)C(C#N)c1nc2ccccc2nc1N1CCOCC1 (stereo not given)	-1	-11	-3	4	-2	x	x
O=C(NC(=S)Nc1c(Cl)ccc2nsnc12)c1ccco1	-6	x	x	-11	1	x	x
CCc1ccc2[nH]c(=O)c(CN(CCN(C)C)C(=O)Nc3ccccc3)cc2c1	-2	9	0	27*	-2	4	2
Cn1c2c(c(=O)n(C)c1=O)C(C(F)(F)F)(C(F)(F)F)N=C(c1ccc(Cl)cc1)N2	x	86*	-8	68*	-1	72*	58*
Cc1cccc(C(=O)Nc2ccc(C(=O)/C=C/c3cccnc3)cc2)c1	0	x	x	31*	0	32*	7
CCn1c2ccccc2c2cc(NC(=O)c3cc(OC)c(OC)c(OC)c3)ccc21	x	-13	5	29*	1	43*	67*
CCN(CC)S(=O)(=O)c1ccc(NC(=O)C2CCCN(C(=O)c3ccc(Cl)cc3)C2)cc1 (stereo not given)	-9	x	x	16	0	x	x
CC(NC(=O)CN(C)Cc1nc2ccccc2c(=O)[nH]1)c1ccccc1 (stereo not given)	0	-9	-4	36*	-3	3	4
Cn1c(N)c(C(=O)COC(=O)CNS(=O)(=O)c2cccc(Cl)c2)c(=O)n(C)c1=O	-9	x	x	1	-1	x	x
N#Cc1ccc(-c2ccccc2)nc1SCC(=O)c1cc2ccccc2oc1=O	1	30	-7	38*	-1	21	19
Cc1cc(N/N=C/c2ccc(O)c(C)c2O)nc(-c2ccccc2O)n1	-10	x	x	31*	-2	33*	12
SMILES	Phagocytosis inh	S1P2 antag	S1P2 agonist	GALR2 blocker	GALR2 ag	GALR2 ant conf	BLA inh counter
COc1cc(NC(=O)COC(=O)/C=C/c2c(C)nn(-c3ccc(F)cc3)c2Cl)cc(OC)c1	-9	x	x	2	-1	x	x
O=C(CSc1ccccc1)Nc1ccc(N2CCN(c3ccccc3)CC2)c(F)c1	x	12	-9	16	-2	x	x
Cc1ccc(C(C(=O)NC2CCCCC2)N2CCC3(CC2)OCCO3)cc1 (stereo not given)	0	-2	-2	-4	-1	x	x
Cn1nc(C(C)(C)C)cc1C(=O)NCc1ccc(N2CCCC2=O)cc1	-1	x	x	45*	-2	39*	9
CCOC(=O)c1cnn(-c2nc3c(C)cccc3s2)c1C	-1	6	-4	32*	-4	-1	4
CN(C)c1ccc(NC2=C(Cl)C(=O)c3ccccc3C2=O)cc1	-10	x	x	41*	0	48*	9
C1=C(CCNc2ncnc3c2[nH]c2ccccc23)CCCC1	-5	x	x	48*	0	61*	14
CCOC(=O)c1c(C)n(C)c2cc(-c3cccc(C(F)(F)F)c3)c(O)cc12	-2	x	x	6	0	x	x
CC(=O)c1c(C)nc(-c2ccc(Cl)cc2)nc1N=CN(C)C	0	-5	-4	31*	-3	20	12
CC(=O)c1ccc(N2CCN(C(=O)COc3ccc(F)cc3)CC2)c(F)c1	-1	x	x	28*	-2	8	-2
O=C(Nc1nc2ccc(SC(F)F)cc2s1)c1ccc(NS(=O)(=O)c2ccc(F)c(F)c2)cc1	1	x	x	13	1	x	x
COc1cc2nc(C)sc2cc1SC	0	x	x	27*	-1	8	4
COc1ccc(CCNc2ncnc3c2oc2ccccc23)cc1OC	x	67*	-5	27*	-1	38*	-1
CC(=O)N1CCc2cc(S(=O)(=O)NC(Cc3ccccc3)C(=O)Nc3cc(C)ccn3)ccc21 (stereo not given)	1	-2	-7	29*	-2	3	3
COc1ccc(C2CC(=O)c3sc(NC(C)=O)nc3C2)cc1 (stereo not given)	-3	x	x	0	-3	x	x
